Data published in the supplement of paper PMC4237247.
Structures can show the parent of a compound that is named as a salt.

System: HeLa
Experiment: percent cells in S phase; higher = more S arrest
Conditions: 10 µM; 20 h
Protocol: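 HTS of 79,827 drug-like compounds at 10 uM. HeLa cells in 384-well plates were treated for 20 h, fixed, stained with Vybrant DyeCycle Green and scanned on an Acumen eX3 cytometer to give per-well cell cycle profiles (% cells in each phase). The plate Z' was 0.51. Only hits are listed: G1 hits >4 SD and S hits >5 SD from the mean.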

SMILES | percent cells in S phase [%]
Cc1cc(N2CCCCC2)c(F)cc1[N+](=O)[O-] (hit class: S-phase inhibitor) | 29.5
Cc1cc([N+](=O)[O-])ccc1NCc1ccc(F)c(F)c1 (hit class: G1-phase inhibitor) | 9.44
CC(=O)C1=C(O)C(=O)N(CC(=O)O)C1c1ccccc1F (configuration not stated) (hit class: S-phase inhibitor) | 20.4
Cn1c(SCc2ccccc2)nc2ccccc2c1=O (hit class: S-phase inhibitor) | 20.6
c1ccc2c(c1)Nc1nc3ccccc3nc1O2 (hit class: G1-phase inhibitor) | 7.38
O=C(COc1ccc(Cl)cc1)NC(Cc1c[nH]c2ccccc12)C(=O)O (configuration not stated) (hit class: G1-phase inhibitor) | 6.86
C[C@@H]1C[C@H]2[C@@H]3C[C@H](F)C4=CC(=O)C=C[C@]4(C)[C@@]3(Cl)[C@@H](O)C[C@]2(C)[C@H]1C(=O)COC(=O)C(C)(C)C [Clocortolone pivalate] (hit class: S-phase inhibitor) | 23.2
COc1ccc(C(=O)c2coc3ccc(OC)cc3c2=O)cc1 (hit class: G1-phase inhibitor) | 7.3
Cc1ccc(-c2cc(-c3ccccc3Cl)[nH]n2)c(O)c1 (hit class: G1-phase inhibitor) | 7.81
CC[C@@H](C(=O)[C@@H](C)[C@@H](O)[C@H](C)CCc1ccc(C)c(O)c1C(=O)O)[C@H]1O[C@](CC)([C@H]2CC[C@](O)(CC)[C@H](C)O2)C[C@@H]1C [Lasalocid sodium salt] (hit class: G1-phase inhibitor) | 8.33
C[C@@H]1CCC[C@H](C)N1NC(=O)c1ccc(Cl)c(S(N)(=O)=O)c1 [Clopamide] (hit class: G1-phase inhibitor) | 8.75
CCN(CC)Cc1c(O)ccc2c(=O)c(-c3ccccc3)coc12 (hit class: S-phase inhibitor) | 22.3
COc1ccc(CSc2nncn2N)cc1 (hit class: S-phase inhibitor) | 19.7
COc1[nH]c2ccccc2c1C=NO (hit class: S-phase inhibitor) | 19.8
COc1c(C)c2c(c(O)c1C/C=C(\C)CCC(=O)O)C(=O)OC2 [Mycophenolic acid] (hit class: S-phase inhibitor) | 27.7
Nc1ccn([C@H]2CC[C@@H](CO)O2)c(=O)n1 [Zalcitabine] (hit class: S-phase inhibitor) | 21.2
O=C1c2c(O)ccc(O)c2C(=O)c2c(NCCNCCO)ccc(NCCNCCO)c21 [Mitoxantrone dihydrochloride] (hit class: G1-phase inhibitor) | 6.2
